Compounds with a hit are over-represented: about 1.1% of the library has one in this group of screens.
GPT2 inhibitor = blocks human glutamate pyruvate transaminase 2; Q8TD30; Potency, µM (series often up to 57.7 µM), for the others: at the highest dose activity change, negative = inhibition, most hits filed as inhibitors; Recombinant GPT2, coupled pyruvate oxidase/HRP Amplex Red fluorescence; AID 1671188; hit rate 0.25% among 100,000; note: potency is the fitted concentration of half-maximal effect; nearly all actives have a fitted effect of over 60% in size
Target sequence (Q8TD30 whole entry, looked up): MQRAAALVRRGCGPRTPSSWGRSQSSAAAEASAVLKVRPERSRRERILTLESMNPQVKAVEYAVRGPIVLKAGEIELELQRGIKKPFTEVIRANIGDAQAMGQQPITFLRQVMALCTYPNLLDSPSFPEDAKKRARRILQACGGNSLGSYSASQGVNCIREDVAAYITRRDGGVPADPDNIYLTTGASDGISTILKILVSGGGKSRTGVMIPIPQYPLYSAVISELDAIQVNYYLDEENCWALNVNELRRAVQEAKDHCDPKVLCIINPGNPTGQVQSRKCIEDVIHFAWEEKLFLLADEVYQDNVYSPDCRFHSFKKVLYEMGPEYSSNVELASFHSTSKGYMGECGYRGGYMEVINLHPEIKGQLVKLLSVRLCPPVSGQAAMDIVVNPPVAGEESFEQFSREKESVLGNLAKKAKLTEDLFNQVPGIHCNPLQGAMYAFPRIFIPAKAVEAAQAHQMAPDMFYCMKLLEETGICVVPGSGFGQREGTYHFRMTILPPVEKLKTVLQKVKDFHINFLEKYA
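Fluorescence read-out: pyruvate from GPT2 turnover coupled to pyruvate oxidase, HRP and Amplex Red (0.2mM ThPP, 0.2U/mL PO and HRP, 50uM Amplex final). Substrates 250uM a-KG, 2mM L-alanine; enzyme 10ng/uL; 30 min RT.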
SNCA expr inhib = inhibitors of alpha-synuclein (SNCA) gene expression. AID 1671194. Potency, µM (titrated, usually from 57.2 µM), without a hit: top-dose activity change, negative = inhibition, most hits filed as inhibitors. HEK-293 SNCA-luciferase knock-in, luminescence, 24 h. hit rate 0.17% among 140,000;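 note: potency is the fitted concentration of half-maximal effect; plate controls were DMSO cells for no effect and cell-free wells for full effect; nearly all actives have a fitted effect of over 45% in size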
HEK293 viab = counter-screen for SNCA expression inhibitors: cell viability; HEK-293-SNCA-luc viability, GF-AFC fluorescence, 24 h; Potency, µM (series often up to 57.1 µM), without a hit: top-dose activity change, negative = cytotoxicity, most hits filed as cytotoxic; hit rate 0.12% among 150,000; AID 1671193;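 note: potency is the fitted concentration of half-maximal effect; 0% = DMSO-treated cells and -100% = medium-only wells without cells; nearly all actives have a fitted effect of over 30% in size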
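Cytotoxicity counterscreen: after 24 h compound treatment of genome-edited SNCA-luciferase HEK-293 cells, live-cell protease substrate GF-AFC read by fluorescence after 30 min; activity scaled between DMSO (0%) and medium-only (-100%), curves Hill-fitted.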
IP6K1 inh = blocks human inositol hexakisphosphate kinase 1. Q92551. IP6K1 kinase, ADP-Glo luminescence, 2 h; hits give low values. activity change, % (series mostly up to about 58 µM). hit rate 0.81% among 140,000. AID 1645851; in the data active = activity change below about -25%
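ADP-Glo luminescence measures ADP made by human IP6K1 during a 2 h RT reaction with ATP/IP6 (mix at 1.3 mM/130 uM); top library doses 57.5 and 19.1 uM final.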
IP6K1 conf = human IP6K1 inhibition, confirmatory; shares compounds with IP6K1 inh; recombinant IP6K1 kinase, ADP-Glo luminescence, 2 h; Potency, µM (titrated, usually from 49 µM), without a hit: at the highest dose activity change, negative = inhibition, hits mostly inhibitors; hit rate 13% among 1,200; AID 1645852; note: potency is the fitted concentration of half-maximal effect; nearly all actives have a fitted effect of over 65% in size
Starred values were filed as active, the others as inactive; i = inactive; ? = inconclusive; · = no result shown; ! = a repeat was not active; [ ] = remark or other dose. Unless noted, calls come from the whole dose curve; as a rule, active = well fitted curve in the direction sought with a large enough effect; inconclusive = small, poorly fitted or top-dose-only effect, or another doubt; inactive = no such curve, though single readings can be large; an effect the other way counts as inactive or inconclusive. Unless noted, % is set by controls: 0 for no effect and ±100 for the full control effect.

SMILES	GPT2 inhibitor	SNCA expr inhib	HEK293 viab	IP6K1 inh	IP6K1 conf
CCN(CC)CCNC(=O)c1c(C)[nH]c(/C=C2\C(=O)Nc3ccc(Cl)cc32)c1C	·	·	·	·	35.2%
CCOc1ccccc1CN1C(=O)c2ccccc2C1C(=O)NC1CCCCCC1 (stereo unspecified)	·	-5.1%	?	-41.2*	-17.9%
O=C(Nc1ccc(N2CCC(N3CCCCC3)CC2)c(C(=O)O)c1)c1ccc(Br)cc1	·	42.0%	9.0%	-28.9*	?
O=C1C(c2c(O)[nH]c3ccccc23)=Nc2ccccc21	-8.9%[27.3 µM]	-23.2%	-10.7%[23.9 µM]	-15.6	·
Cc1ccc(C)c(N2CCN(c3nc4c(S(=O)(=O)c5ccccc5)nnn4c4ccc(Cl)cc34)CC2)c1	·	15.2%	-4.4%	12.1	·
COc1ccc(NC(=O)N2C[C@@H]3C[C@H](C2)c2ccc(NC(=O)c4cccs4)c(=O)n2C3)cc1	-1.1%	2.8%	-25.0%	8.8	·
O=C(Cn1cc(SCc2cccc(F)c2)c2ccccc21)N1CCCC1	·	104.1%	-3.7%	-97.4*	?
c1cc(NCCc2c[nH]c3ccccc23)cc(Nc2ccncc2)c1	?	·	?	-33.8*	-4.7%
Cc1ccc(C)c(N2CCN(S(=O)(=O)c3cnc(N)nc3)CC2)c1	·	7.3%	-3.8%	-13.1	·
CN1CC[C@@H](c2c(O)cc(O)c3c(=O)cc(-c4ccccc4Cl)oc23)[C@@H](O)C1	1.9%	0.215µM*	?	·	?
Cc1cc(Nc2nc(NC(C)c3ccc(F)cc3)c(C#N)cc2F)n[nH]1 (stereo unspecified)	·	·	·	·	-9.0%
CN(C)c1ccc(CN2CCC(N3CCCCCC3=O)CC2)cc1	3.5%[88.5 µM]	1.9%[87.6 µM]	-17.2%[87.6 µM]	-2.3	·
CN(Cc1nc(-c2ccncc2)no1)C1CCC2(CCNCC2)CC1	?	-16.9%	1.7%	-41.4*	1.5%
Cc1cccc(Cn2c(=O)n(CCCCC(=O)NCc3ccc4c(c3)OCO4)c(=O)c3ccccc32)c1	·	-29.5%	0.9%	1.5	·
COc1cc(NC(=O)Cn2c(=O)nc(-c3ccccc3F)c3cc(Cl)ccc32)cc(OC)c1	·	?	?	-28.5*	?
Cc1ccc(Sc2c(C)nn(C(=O)COc3ccccc3)c2C)cc1	·	?	-6.7%	-35.8*	?
COCCN1CCCCCC(O)c2cc(C(=O)N3CCN(c4ccccc4OC)CC3)ccc21 (stereo unspecified)	i	9.3%	-0.5%	-11.5	·
Cc1ccc(C)c(N2CCN(C(=O)c3c4c(nc5ccccc35)C(=O)N(C3CCCCC3)C4)CC2)c1	·	-4.1%	9.3%	-31.2*	-9.1%
CCc1ccc(NC(=O)Cn2nnc(C(=O)NCc3ccc(C)cc3)c2N)cc1	·	-5.1%	4.3%	-10.0	·
CCCCN1C(=O)[C@@H]2C[C@@H](O)CN2C2(CN(Cc3ccc(F)c(F)c3)C2)C1=O	?	7.9%[87.6 µM]	-0.7%[87.6 µM]	-8.4	·
CCOC(=O)Cn1c(=N)n(Cc2ccc(C(C)(C)C)cc2)c2ccccc21	·	?	?	-26.8*	2.2%
Cn1c(=O)c2c(n3c4ccccc4nc13)NC(=O)CC2c1ccccc1F (stereo unspecified)	·	19.1%	3.8%	-28.0*	-19.6%
Cc1ncsc1CN1CCCCC1c1nc(CCOCC2CC2)no1 (stereo unspecified)	i	-32.8%	1.5%	41.9	·
COC(=O)c1cccnc1-n1c(=O)c2cccnc2n(CC(=O)Nc2ccccc2F)c1=O	·	-8.7%	-5.4%	-28.1*	15.7%
O=C1NC(=O)/C(=C/c2ccc3nccnc3c2)S1	i	33.4%	2.0%	·	·
SMILES	GPT2 inhibitor	SNCA expr inhib	HEK293 viab	IP6K1 inh	IP6K1 conf
Cc1ccc(NC(=O)c2cc(-c3ccc[nH]3)n[nH]2)cc1	i	42.6%	7.7%	3.5	-19.7%
Cc1nc2cc(-c3cccc(F)c3)nn2c(C)c1CCC(=O)NC1CCCCC1	·	?	7.1%	19.7	·
COc1cccc(NC(=O)CSc2nnc3scc(-c4ccc(Cl)cc4)n23)c1	·	9.9%	-1.4%	-36.9*	46.6%
Cc1[nH]c(/C=C2\C(=O)Nc3ccc(F)cc32)c(C)c1C(=O)NC[C@H](O)CN1CCOCC1	i	·	-35.9%	-5.2	36.3%
O=C(CCCCn1c(=O)c2ccccc2n(Cc2cccc(Cl)c2)c1=O)NCc1ccc2c(c1)OCO2	·	25.3%	5.3%	-28.0*	-6.8%
COc1ccccc1N1CCN(S(=O)(=O)c2ccc(F)c(C(=O)Nc3ccc(C)c(F)c3)c2)CC1	·	-14.1%	0.0%	-28.1*	2.8%
CCOc1ccc(NC(=O)CN(c2ccc(Cl)cc2C)S(=O)(=O)c2ccccc2)cc1	·	?	-7.8%	-25.4*	-10.1%
CO/N=C(/C(=O)N[C@@H]1C(=O)N2C(C(=O)O)=C(CSC(=O)c3ccco3)CS[C@H]12)c1csc(N)n1	i	·	6.8%	-49.4*!	?
C[C@@H](CN(C)C)CN1c2ccccc2Sc2ccccc21	i	-22.0%[25.6 µM]	24.2%[23.9 µM]	1.1	·
Oc1cccc(-c2c3nc(c(-c4cccc(O)c4)c4ccc([nH]4)c(-c4cccc(O)c4)c4nc(c(-c5cccc(O)c5)c5ccc2[nH]5)CC4)C=C3)c1	4.9%	74.4%[25.6 µM]	-28.3%[23.9 µM]	-53.2*	?
COC(=O)N1CC2(Cc3ccccc3N(C(C)=O)C2)C1	1.1%[88.5 µM]	15.7%[87.6 µM]	19.1%[87.6 µM]	-25.0*	0.8%
O=C(c1ccc(F)c(F)c1Nc1ccc(I)cc1F)N1CC(O)([C@H]2CCCCN2)C1	2.5%	8.1%	-3.2%	·	-2.8%
COc1ccccc1-c1cccc(CN2CCC(NC(=O)C(C)(C)C)CC2)c1	3.1%	-28.9%	4.6%	-0.1	·
Cc1ccc(-n2nc(-c3c(C)nc4scc(CC(=O)NCc5ccco5)n4c3=O)cc2C)cc1	-2.0%	-9.0%	2.5%	-12.7	·
O=C1C(N2CCN(Cc3ccc[nH]3)CC2)CCN1Cc1ccccn1 (stereo unspecified)	?	12.2%	-2.1%	7.8	-6.4%
CCOC(=O)C1CCN(Cc2cn3c(-c4ccc(OC)cc4)nnc3s2)CC1	·	39.6%	-7.9%	-25.2*	12.6%
Nc1c(C(=O)NCc2ccc(Cl)cc2)sc2nc(-c3ccc(F)cc3)ccc12	·	-13.7%	?	21.6	·
O=C(Nc1cccnc1)c1cc(-c2ccccc2F)cc2c1OCCN2Cc1cccnc1	-7.0%[88.5 µM]	?	?	-49.2*	?
COc1ccc(CCCc2nnc(SCC(=O)Nc3cccc(C)c3)o2)cc1	·	-11.4%	-3.0%	-32.5*	-12.7%
CCOC(=O)c1oc2c(c1C)-c1nn(Cc3ccc(Cl)cc3)cc1CC2	·	4.0%	8.8%	-38.4*	?
CCN(CCCNC(=O)c1cc(Nc2ccc(OC)cc2OC)nc2ccccc12)c1cccc(C)c1	·	3.1%	-3.6%	-36.1*	-1.7%
COc1cc(Nc2ccc([N+](=O)[O-])cc2C(=O)O)cc2ccccc12	1.8%	·	-15.1%	-25.1*	?
